Compound activity (PubChem)
MCF10A rerep: inducers of DNA re-replication in MCF 10A breast cells. AID 624296. Potency, µM (doses to about 46.1 µM), inactives show at the highest dose activity, positive = re-replication, most hits filed as activators. MCF 10A DNA re-replication, Hoechst nuclear intensity, 48 h. 350,000 tested, 2.9% active; also: potency is read from the fitted curve at half-maximal effect; % of control where 0% means no effect; nearly all actives have a fitted effect of over 50% in size
SW480 rerep: DNA re-replication induction in SW480 cells; AID 624297; SW480 DNA re-replication, Hoechst DNA content imaging, 48 h; Potency, µM (doses to about 46.1 µM), without a hit: at the top dose re-replication activation, actives largely listed as activators; 340,000 tested, 1.8% active; also: potency is read from the fitted curve at half-maximal effect; % of control where 0% means no effect; nearly all actives have a fitted effect of over 55% in size
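SW480 cells exposed to compounds for 48 hr at 37 C, 5% CO2, then Hoechst-stained 40 min. Nuclear DNA content imaged by fluorescence scanning (405 nm excitation, 500-530 nm emission); re-replication scored as increased high-intensity nuclei.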
S2 tox: cell viability loss in ATXN counter-screen | S2 cells (HEK-293 line with an ATXN2-luciferase reporter) viability, CellTiter-Fluor protease fluorescence, 24 h | Potency, µM (titrated, usually from 56.7 µM), most hits filed as cytotoxic | 400,000 tested, 0.49% active; also: potency is read from the fitted curve at half-maximal effect; nearly all actives have a fitted effect of over 40% in size
PINK1 expr mod: changes PINK1 expression | AID 624263 | PINK1 immunofluorescence, high-content cytometry, 24 h | Potency, µM (doses to about 76.6 µM), for the others: at the top dose activation (PINK1 increase), usual class: activators | 410,000 tested, 0.2% active; active = well fitted activation curve with a large enough effect; inconclusive = small, poorly fitted or top-dose-only effect; cell line not stated here; also: potency is read from the fitted curve at half-maximal effect; % of control where 0% means no effect; nearly all actives have a fitted effect of over 65% in size
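Fluorescence from anti-PINK1 antibody, together with nuclear and cell stains, was scanned on a laser-scanning cytometer. Before staining, stable-line cells were incubated 24 hours with compounds at 5 concentrations; primary antibody 12 h at 10 degrees C.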
ATXN2 expr inh: reduces ATXN2 reporter expression in HEK-293 cells. HEK-293 ATXN2-luciferase reporter, luminescence, 24 h. Potency, µM (doses to about 57 µM), without a hit: at the top dose activity change, negative = inhibition, hits mostly inhibitors. 360,000 tested, 0.72% active. AID 1745845; also: potency is read from the fitted curve at half-maximal effect; % is scaled to controls: 0 for no effect and ±100 for the full control effect; nearly all actives have a fitted effect of over 55% in size
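ATXN2-luciferase reporter cells (luciferase flanked by upstream and downstream ATXN2 gene portions) were treated 24 h at 37 °C with compounds at up to 57 uM. SteadyGlo luminescence gave expression; GF-AFC fluorescence gave viability.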
IL1B secr inh: inhibitors of inflammasome signaling (IL-1 beta secretion); THP-1 LPS/ATP IL-1B secretion, AlphaLISA, 16 h; active compounds read low; activity change, % at 57.5 µM; 360,000 tested, 4.7% active; AID 743279; in the data active = activity change below about -50%; inconclusive = mostly about -30% to -49%; also: % is scaled to controls: 0 for no effect and ±100 for the full control effect
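THP-1 cells pretreated 1 hr with compounds (up to 57.5 uM final), then stimulated with LPS (250 ng/mL final) plus ATP (1.25 mM final); secreted IL-1B measured by AlphaLISA after 16 hr, decreased signal indicating inhibition.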
* = called active by the depositor; i = inactive; ? = inconclusive; / = no result given; ! = not confirmed by another sample; [ ] = remark or other dose. Compounds with a hit are over-represented: about 7.1% of the library has one in this group of screens. Unless noted, calls follow the shape of the dose curve; as a rule, active = well fitted curve in the direction sought with a large enough effect; inconclusive = small, poorly fitted or top-dose-only effect, or another doubt; inactive = no such curve, though single readings can be large; an effect the other way counts as inactive or inconclusive.

SMILES	MCF10A rerep	SW480 rerep	S2 tox	PINK1 expr mod	ATXN2 expr inh	IL1B secr inh
c1ccc(CN2CCC3(CCNCC3)CC2)cc1	/	/	/	3%	/	/
Cc1noc(C)c1C(=O)N1CCC[C@@]2(CCN(CC(C)C)C2)C1	/	/	/	0%	/	/
CCN(CC)C(=O)N[C@@H]1C=C2c3cccc4[nH]cc(c34)C[C@@H]2N(C)C1	/	/	i	/	0%	/
CC(C)(C)OC(=O)N(CCc1ccccc1)Cc1ccc(OCc2cccc(NC(=O)c3ccccc3)c2)cc1	-5%	?	i	0%	-4%	-3
Nc1c2c(nc3sc4c(c13)CCCC4)CCCC2	?	4%	?	?	?	-88*
FC(F)(F)c1cccc(C2NCc3ccccc3-n3cccc32)c1 (stereo not given)	?	25%	i	?	-16%	-88*
N#CC1=C(N)Oc2c(c(=O)sc3ccccc23)C1c1ccncc1 (stereo not given)	21µM*	13µM*	?	2%	-15%	27
Cc1ccc(C[n+]2c(-c3ccc(C)cc3)cc(-c3ccc(C)cc3)cc2-c2ccc(C)cc2)cc1	23µM*	?	/	-1%	?	-111*
O=C1C=C2C=CC3C[C@@]2(O1)C1CCCCN31 (stereo not given in full)	21µM*	?	/	/	/	/
CN1C[C@H](CO)C=C2c3cccc4[nH]cc(c34)C[C@@H]21	/	/	i	/	/	/
CCOc1cc2c(cc1OCC)-n1cccc1C(c1ccccc1OC)NC2 (stereo not given)	5%	?	i	5%	-28%	-85*
COC(=O)C1=C(c2cccc(OCc3ccccc3)c2)C[C@@H]2CC[C@H]1N2C(=O)NCCOc1ccccc1Cl	2.1µM*	22%	i	-2%	-24%	-25
COc1ccc(NC(=O)N2CC[C@@]3(CCCN(C(=O)Oc4ccccc4)C3)C2)cc1	/	/	/	1%	/	/
CC(C)CCOP(=O)(c1ccc(N(C)C)cc1)C(O)c1ccc(C(C)C)cc1 (stereo not given)	-13%	?	?	7%	/	-58*
COc1cc2c(c(OC)c1OC)-c1ccc(OC)c(=O)cc1C(NC(C)=O)CC2 (stereo not given)	?	?	i	2%	6%	164
Oc1ccc(Cl)cc1Sc1cc(Cl)ccc1O	?	?	?	?	?	-101*
COc1cccc(NC(=O)N2CCc3nc(Nc4ccc(C(C)C)cc4)ncc3C2)c1	/	/	?	10%	0%	-14
CC[C@H]1C[C@H]2[C@@H]3CCC4=CC(=O)CC[C@@H]4[C@H]3CC[C@]2(C)[C@H]1O	/	/	i	/	-18%	/
CC[C@@H](C(=O)[C@@H](C)[C@@H](O)[C@H](C)[C@@H]1O[C@@H]([C@@H](CC)C(=O)O)CC[C@@H]1C)[C@H]1O[C@]2(C=C[C@@H](O)[C@]3(CC[C@@](C)([C@H]4CC[C@](O)(CC)[C@H](C)O4)O3)O2)[C@H](C)C[C@@H]1C	?	?	5.6µM*	-1%	4.5µM*	-111*
Cc1ccsc1/C=C1\C(=O)NC(=S)N(C)C1=O	30%	?	?	-1%	/	-94*
C=CCN1C(=O)c2ccccc2Sc2ccc(C(=O)N3CCC4(CC3)OCCO4)cc21	2%	-4%	i	-2%[38.3 µM]	-15%	14
CN1CCN(c2cc(N3CCCCCC3)c(F)cc2[N+](=O)[O-])CC1	7%	?	i	-3%	-16%	-56*
O=[N+]([O-])c1ccc(N2CCNCC2)c(Cl)c1	7.3µM*	-4%	i	1%	-12%	-14
O=C1C=C2C=C[C@@H]3CC2(O1)[C@H]1CCCCN31	14%	-50%	i	11%	1%	-96*
CN(Cc1cccc(-c2ccncc2)c1)C(=O)Oc1ccccc1Cc1ccccc1	/	/	18µM*	29%	?	0
SMILES	MCF10A rerep	SW480 rerep	S2 tox	PINK1 expr mod	ATXN2 expr inh	IL1B secr inh
CN1CCC(O)(c2ccc(F)cc2)C(C(=O)c2ccc(F)cc2)C1 (stereo not given)	27µM*	?	i	/	-12%	/
COc1cc(C2c3cc4c(cc3CC3COC(=O)C32)OCO4)cc(OC)c1OC (stereo not given)	6.5µM*	?	?	5%	-3%	46
CNC(=O)Oc1ccc(-c2cn3cc(C)ccc3n2)cc1	8%	?	i	-5%	8.9µM*	?
COc1ccc2[nH]c3c(c2c1)CCN1C(=O)C(CC(=O)NCc2cccc(C(F)(F)F)c2)C[C@H](C(=O)N2CCCCC2)[C@@]31C (stereo not given in full)	?	?	?	?	0%	-53*
CN1C[C@H](CNC(=O)OCc2ccccc2)C[C@H]2c3cccc4c3c(cn4C)C[C@@H]21	/	/	i	/	/	/
Nc1ccc2c3c(cccc13)-c1ccccc1-2	2.9µM*	9.2µM*	/	11µM*	14%	2
Nc1ccc(CC(N)c2csc(Nc3ncccn3)n2)cc1 (stereo not given)	/	/	i	0%	-24%	-15
C[C@H]1CCC[C@H](O)CCCCCc2cc(O)cc(O)c2C(=O)O1	?	?	i	-1%	?	-19
O=C1c2ccccc2C(=O)C1C(=O)C(c1ccccc1)c1ccccc1	24µM*	?	?	/	?	/
O=C1/C(=C\c2ccc(Cl)c(Cl)c2)N2CCC1CC2	?	-12%	i	7%	9%	-79*
CCCOC(=O)c1ccc(-[n+]2c(-c3ccccc3)cc(-c3ccccc3)cc2-c2ccccc2)cc1	?	17%	?	?	-35%	-86*
Cc1[nH]c2ccccc2c1CCNCc1cccnc1	-4%	5%	i	-1%	6%	-5
CCOC(=O)[C@]12Cc3cc(OC)ccc3[C@H]1N(CC(=O)OC)C(=O)c1cc(OC)ccc12	/	/	13µM*	-1%	20µM*	-57*
CC(C)(C#N)O[C@H]1OC(CO)C(O)C(O)C1O (stereo not given in full)	/	/	/	0%	/	/
COc1cc(/C=N/NC(=O)CN2CCCCC2)ccc1OCc1ccccc1	8%	?	i	4%	49%	3
CC(C)OC(=O)c1c(N)n(Cc2ccco2)c2nc3ccccc3nc12	-4%	15%	i	8%	-7%	-19
COc1ccc(OC)c([C@H](O)[C@H](C)N)c1	/	/	i	/	/	/
O=C(O)c1ccc(-[n+]2c(-c3ccccc3)cc(-c3ccccc3)cc2-c2ccccc2)cc1	-5%	-8%	i	0%	0%	21
CCOC(=O)Nc1ccc(NCc2ccc(F)cc2)cc1N	/	/	/	/	-7%	/
COCCOC(=O)c1c(N)n(Cc2ccc(OC)cc2)c2nc3ccccc3nc12	5%	20%	i	2%	0%	-26
